# Compound activity (PubChem)
# Rows were chosen to be rich in hits. Some 3.5% of all compounds tested hit in one or more screens of this group.
# MITF inh: human MITF inhibition, primary screen; O75030; AlphaScreen MITF homodimerization, bead proximity signal; inhibition, % at 2.6 µM; actives 0.91% (n = 650,000); in the data active = inhibition above about 50%;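 also: 0% = vehicle wells with protein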
# TEAD-YAP block: TEAD-YAP interaction inhibition. HEK-TIYL cells, TEAD-Gal4/YAP UAS-luciferase luminescence. inhibition, % at 9.12 µM. actives 1.4% (n = 640,000). AID 1259422; in the data active = inhibition above about 32%;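 also: 0% = median of test compound wells and 100% = reference inhibitor wells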
# FBW7 act: human FBW7 E3 ligase activation, primary screen; Q969H0; AlphaScreen FBW7–phospho-cyclin E peptide binding, activator screen; normalized activity (activation), % at 26.1 µM; actives 0.13% (n = 650,000); in the data active = normalized activity above about 1.9%;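 also: purified mutant Fbw7 with reduced substrate affinity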
# Target sequence (Q969H0 whole entry, looked up): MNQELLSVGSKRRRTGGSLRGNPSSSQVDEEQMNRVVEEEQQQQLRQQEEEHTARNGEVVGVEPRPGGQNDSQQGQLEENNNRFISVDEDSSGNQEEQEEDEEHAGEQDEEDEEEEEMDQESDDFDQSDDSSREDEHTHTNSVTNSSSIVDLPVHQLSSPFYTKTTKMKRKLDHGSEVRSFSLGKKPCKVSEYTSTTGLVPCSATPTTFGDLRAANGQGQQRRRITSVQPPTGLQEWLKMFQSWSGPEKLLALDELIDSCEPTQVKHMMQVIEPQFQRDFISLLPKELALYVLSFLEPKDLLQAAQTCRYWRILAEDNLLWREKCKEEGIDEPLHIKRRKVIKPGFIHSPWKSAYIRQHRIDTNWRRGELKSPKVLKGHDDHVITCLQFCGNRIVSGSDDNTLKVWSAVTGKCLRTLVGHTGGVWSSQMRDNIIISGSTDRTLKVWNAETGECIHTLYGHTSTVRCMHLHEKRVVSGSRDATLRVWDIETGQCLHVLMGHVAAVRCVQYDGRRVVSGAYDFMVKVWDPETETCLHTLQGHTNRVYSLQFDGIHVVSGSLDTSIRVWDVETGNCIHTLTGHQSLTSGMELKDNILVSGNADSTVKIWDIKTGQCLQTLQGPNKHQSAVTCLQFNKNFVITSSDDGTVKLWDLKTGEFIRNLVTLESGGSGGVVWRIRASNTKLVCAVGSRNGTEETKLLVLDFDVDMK
# GPR151 ag: activators of human GPR151 | Q8TDV0 | PathHunter beta-arrestin GPR151 cells, luminescence | activation, % at 11.2 µM | actives 1% (n = 650,000) | AID 1508602; in the data active = activation above about 4.9%;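 also: 0% = median of compound wells and 100% = cells with positive control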
# GPR151 conf act: confirmation of human GPR151 activators; shares compounds with GPR151 ag; GPR151 PathHunter beta-arrestin cells, luminescence, 90 min; % of EA-reagent control over plate median; activation, % at 11.2 µM; 6,700 tested, under 10 active; AID 1508609;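 active = mean percent activation across replicates above the confirmation screen cutoff of 4.91%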
# GPR119 ag: counter-screen for GPR151 activators: effect on human GPR119; shares compounds with GPR151 ag; GPR119 PathHunter beta-arrestin cells, luminescence, 90 min; 0 = compound-well median, 100 = enzyme-acceptor control; activation, % at 11.2 µM; actives 0.3% (n = 6,700);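 active = mean percent activation in the counterscreen above 29.09%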;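 also: counterscreen on off-target GPR119 to flag nonselective hits from the GPR151 activator screen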
# Active calls of the source: *; . = not tested or not shown; ! = not confirmed by another sample.
SMILES,MITF inh,TEAD-YAP block,FBW7 act,GPR151 ag,GPR151 conf act,GPR119 ag
Oc1ccc(CCNc2ccnc(N3CCN(c4ccccn4)CC3)n2)cc1,-6.8,5.7,0.0,6.2*,-0.3,-2.3
COc1ccccc1C1=NOC(C(=O)Nc2cc(C)on2)C1 (stereo not given),-14.7,-4.4,0.2,2.5,.,.
CCOC(=O)c1ccc(NC(=O)CN2C(=O)C3C4C=CC(C5CC45)C3C2=O)cc1 (stereo not given),24.9,4.9,0.9,7.0*,0.6,3.8
C/C(O)=C\c1nc2ccccc2[nH]c1=O,12.3,6.9,0.3,6.9*,0.0,12.7
CCOC(=O)Cc1csc(NC(=O)CSc2nc(C)cc(C)n2)n1,-1.8,-3.2,-0.1,5.6*,-0.3,-0.7
O=C(Cn1cc(/C=N/N2C(=O)c3ccccc3C2=O)c2ccccc21)Nc1ccc(F)cc1,2.9,9.4,0.0,5.6*,0.0,7.2
O=C1Nc2cc(C(=O)N3CCN(c4cccc(C(F)(F)F)c4)CC3)ccc2Sc2ccccc21,1.3,-3.3,-0.1,5.1*,0.1,11.0
COc1ccc(N2CCN(C3CC(=O)N(c4ccc(C(=O)O)cc4)C3=O)CC2)cc1 (stereo not given),12.7,5.2,0.2,6.0*,0.1,4.0
COc1ccccc1C(CC(=O)Nc1nccs1)c1ccc2c(c1)OCO2 (stereo not given),-0.3,-4.9,0.1,6.6*,-0.3,13.1
O=C(Nc1cc(C(F)(F)F)ccc1F)C1CCCC1,-3.1,-9.3,-0.1,12.7*,1.0,7.5
CCOc1ccc(CC(=O)Nc2ccc(-c3cn4c(n3)SCC4)cc2)cc1,-15.0,-5.8,-0.1,5.1*,-0.5,4.6
Cc1ccc(-n2[nH]c(C)c(/C=N/c3ccccn3)c2=O)cc1,-7.3,4.9,-0.3,-2.9,.,.
Oc1ccc2ncccc2c1C(Nc1ccccn1)c1ccco1 (stereo not given),7.9,5.8,0.1,30.7*,1.9,13.7
COc1cccc(OC)c1C(=O)N1CCCCCC1,-1.9,0.7,0.0,1.7,.,.
COc1ccc(NCC(=O)n2nc(C)cc2C)cc1,-0.4,13.4,0.0,0.5,.,.
CC1C(=O)NN=C1C(=O)N/N=C\C=C\c1ccccc1 (stereo not given),11.3,-10.2,-0.3,0.2,.,.
COc1cc(NC(=O)Cc2ccc(F)cc2)c(OC)cc1Cl,2.2,-4.8,0.8,5.0*,0.3,-4.9
Cn1c(=O)c(=O)n(C)c2cc(S(=O)(=O)N3CCN(C(=O)c4ccco4)CC3)ccc21,6.0,0.8,0.3,15.3*,0.7,-1.5
CCOC(=O)c1ccc(NC(=O)CCC(=O)OCC(=O)c2ccc([N+](=O)[O-])cc2)cc1,0.4,3.5,0.0,7.4*,0.4,7.8
CC(C)c1c(-c2ccccc2)[n+](=O)c2c(n1[O-])CCCCC2,-5.7,-0.5,0.0,5.2*,-0.7,3.0
O=C(c1cccc(Cl)c1)N1CCN(C2CCC(c3ccccc3)CC2)CC1 (stereo not given),38.7,3.9,0.2,0.3,.,.
COC(=O)c1sccc1NC(=S)Nc1ccc(OC)c(OC)c1,-18.8,-2.4,-0.1,6.0*,0.4,4.4
COc1ccc(CCNc2cc(C)nc(-c3ccc(OC)cc3)n2)cc1,15.6,-31.3,0.6,-3.0,.,.
CN1C(=O)CCC12CCN(Cc1c[nH]c3ccccc13)CC2,15.0,-6.6,0.2,8.1*,0.0,-0.7
O=S1(=O)CCC(NS(=O)(=O)c2ccc(S(=O)(=O)NC3CC3)cc2)C1 (stereo not given),-5.6,-7.7,1.2,5.2*,-1.1,-8.8
SMILES,MITF inh,TEAD-YAP block,FBW7 act,GPR151 ag,GPR151 conf act,GPR119 ag
CCCn1c(=O)c2c(nc3n(-c4ccc(C(=O)OCC)cc4)c(C)cn23)n(C)c1=O,8.5,-3.8,-0.5,0.0,.,.
CN(C)CCNC(=S)Nc1ccc(F)cc1,-24.3,4.9,0.0,-0.5,.,.
C=CCN1CC(c2nc3ccccc3n2CC(O)COc2ccc(C)cc2C)CC1=O (stereo not given),14.7,2.9,0.0,-0.1,.,.
O=C(c1cnn(-c2ccccc2)c1-n1cccc1)N1CCN(c2ccccn2)CC1,17.3,9.1,0.2,0.2,.,.
Cc1ccc(OCCN2CCCC2)c([N+](=O)[O-])c1,45.7,0.5,0.1,5.3*,-0.2,-6.6
COc1ccccc1C(=O)Nc1ccc2c(C)cc(=O)oc2c1,13.0,-65.0,0.2,17.0*,-0.7,-5.8
CCOc1cc([N+](=O)[O-])c(OCC)cc1NC(=O)CSCCO,-6.6,-3.8,-0.4,-0.1,.,.
CCOC(=O)c1c(NC(=O)C23CCC(C)(C(=O)C2)C3(C)C)sc2c1CCCC2 (stereo not given),9.2,0.3,0.1,1.0,.,.
CCCc1oc2ccc(NS(=O)(=O)c3ccc(F)cc3)cc2c1C(=O)OCC,-3.6,8.8,-0.1,0.8,.,.
Nc1nc(NCc2ccc(F)cc2)nn1-c1ccccc1,22.6,-8.7,0.4,0.7,.,.
COc1ccccc1-n1c(SCc2cc(=O)n3cc(Cl)ccc3n2)nc2c(sc(=S)n2-c2ccccc2)c1=O,16.7,1.6,0.3,-1.0,.,.
CCOC(=O)c1ccoc1CN1CCN(c2cccc(C)c2C)CC1,5.7,1.6,0.3,0.0,.,.
CSc1cccc(NC(=O)COc2ccc(S(=O)(=O)NC3CCCCC3)cc2)c1,-0.9,-3.6,-0.4,5.3*,1.5,2.7
O=C(CNC(=S)N(Cc1cccs1)C1CCCCC1)NC1CCCC1,1.8,7.3,-0.1,6.2*,-0.6,3.6
CCCNS(=O)(=O)c1ccc(F)c(C(=O)Nc2cc(C)ccc2OC)c1,-3.2,-2.1,-0.1,0.1,.,.
CC1CCN(c2c(NCC3CCC(C(=O)NC4CCCC(C)C4C)CC3)c(=O)c2=O)CC1 (stereo not given),7.2,2.2,0.0,0.2,.,.
Cc1ccccc1OCC(=O)Nc1ccc(Cl)c(-c2nc3ccccc3s2)c1,-7.1,-2.6,-0.1,6.4*,0.6,19.9
CC(=O)CC(=O)Nc1ccc(NC(=O)CC(C)=O)c(Cl)c1,10.2,-2.3,0.3,-1.2,.,.
CC1CCC(=NNC(=O)c2ccc(Cl)cc2)CC1 (stereo not given),1.7,-29.4,0.0,-0.5,.,.
CC(=O)c1cc(C#N)c(SCCC(C)C)nc1C,-12.2,-9.9,-0.1,7.9*,-0.7,1.0
Cc1cccc(NC(=O)CCN2CCN(C/C=C/c3ccccc3)CC2)c1,17.2,2.0,1.1,4.9*,0.2,-5.6
Cc1c(NC(=O)CSc2ccc(C(C)(C)C)cc2)c(=O)n(-c2ccccc2)n1C,10.8,10.1,0.0,8.2*,-0.1,0.2
CC(C)(C)N1C(=O)c2ccc(C(=O)Nc3ccc([N+](=O)[O-])cc3Cl)cc2C1=O,4.1,3.6,0.0,6.6*,0.3,-0.4
